Screening results: PubChem, National Center for Advancing Translational Sciences (NCATS)
HPGD block: HPGD (human) dehydrogenase inhibition; P15428; purified HPGD, NADH fluorescence kinetic, PGE2 substrate; Potency, µM, most hits filed as inhibitors; 150,000 tested, 4.3% active
Target sequence (P15428 whole entry, looked up): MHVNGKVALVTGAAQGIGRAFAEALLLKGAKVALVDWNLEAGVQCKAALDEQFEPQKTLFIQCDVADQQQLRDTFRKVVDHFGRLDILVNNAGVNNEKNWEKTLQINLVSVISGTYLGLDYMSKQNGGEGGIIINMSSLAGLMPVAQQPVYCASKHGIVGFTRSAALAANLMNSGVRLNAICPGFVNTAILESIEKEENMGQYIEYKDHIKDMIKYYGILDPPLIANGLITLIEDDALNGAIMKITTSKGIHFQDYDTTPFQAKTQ
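NADH formation kinetics: reaction with 30 uM PGE2 and 1 mM NAD+ (final), 20 nM enzyme, Tris-HCl pH 8 with Tween 20, after 15 min compound preincubation at room temperature. Fluorescence change, last versus first of five reads.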
Lamin A splicing: LMNA splicing modulation; HeLa LMNA splicing GFP/RFP minigene ratio, 48 h; Potency, µM (titrated, usually from 46.1 µM), most hits filed as inhibitors; 200,000 tested, 0.01% active; AID 1487; active = well fitted inhibition curve with a large enough effect in the signal ratio, with a control signal flat, not every such curve was filed as active; inconclusive = small, poorly fitted or top-dose-only effect, or effect the other way, or a change in a side signal; the % refers to the signal ratio
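S3 HeLa cells stably expressing lamin A-EGFP splicing minigene plus DsRed2, 600 cells/well, 48 h compound exposure at 37C. Laser-scanning cytometry; analysed as GFP (500-530 nm)/RFP (575-640 nm) total intensity ratio; 0.5% DMSO vehicle.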
PNC assembly inh: perinucleolar compartment assembly inhibition | 140,000 tested, 3.1% active | activity change (PNC), negative = inhibition, % at 10 µM | PC3M PTB-GFP, PNC prevalence imaging, 16 h; hits give low values;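 active = readout at or below -70, meaning at least 70% loss of cells showing the perinucleolar compartment, a nuclear body marking cancer cells; inconclusive = readout between -30 and a set limit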
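Compounds are pinned in duplicate onto adhered PC3M cells stably expressing GFP-tagged PTB and incubated 16 h at 37 C. Cells are then fixed, nuclei stained with Hoechst, and PNC-positive cells counted.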
ALDH1A1 inh: ALDH1A1 (human) enzyme inhibition | P00352 | Purified ALDH1A1, NADH fluorescence, propionaldehyde substrate | Potency, µM (top dose mostly 75.3 µM), hits mostly inhibitors | 220,000 tested, 7.3% active | AID 1030
12-hLO inh: inhibitors of human 12-lipoxygenase (ALOX12); purified 12-hLO, xylenol orange hydroperoxide absorbance; AID 1452; 150,000 tested, 0.12% active; P18054; Potency, µM (highest dose often 57.1 µM), actives largely listed as inhibitors; active = well fitted inhibition curve with a large enough effect; inconclusive = small, poorly fitted or top-dose-only effect; note: nearly all actives have a fitted effect of over 55% in size
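Hydroperoxide output read as Fe(III)-xylenol orange absorbance, 573-to-405 nm ratio, after 30 min reaction with 40 uM arachidonic acid. Enzyme: 150 nM purified human 12hLO, 15 min compound preincubation; 25 mM Hepes pH 7.0, room temperature.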
Numbers stand for hits; – = inactive; ? = inconclusive; · = not tested or not shown; ! = not confirmed by another sample; [ ] = another dose, or the depositor's remark. Hits are enriched below; roughly 10% of the tested compounds scored in any of these assays. Unless noted, calls come from the whole dose curve; as a rule, active = well fitted inhibition curve with a large enough effect (not every such curve was filed as active); inconclusive = small, poorly fitted or top-dose-only effect, or another doubt; inactive = no such curve, though single readings can be large or run the other way.

SMILES	HPGD block	Lamin A splicing	PNC assembly inh	ALDH1A1 inh	12-hLO inh
CCN(CC)c1ccc(CC2C(=O)N(C)C(=O)N(C)C2=O)cc1	–	–	?	4.5µM	–
c1cnc(N2CCC3(CCNCC3)CC2)nc1	–	·	·	–	–
COc1ccc(N2C(=O)CC(N3CCC(n4c(=O)[nH]c5ccccc54)CC3)C2=O)cc1 (stereo unspecified)	–	–	–	?	–
Cc1cc(/C=C2/C(=O)NC(=O)N(Cc3ccco3)C2=O)c(C)n1-c1ccccc1	?	–	–	8.9µM	–
O=[As](O)(O)c1ccc(N=Nc2ccc([As](=O)(O)O)cc2)cc1	–	·	·	–[13.5 µM]	–[11.4 µM]
CCN1CCN(S(=O)(=O)c2cnc(Cl)c(Br)c2)CC1	–	–	–	1.3µM	–
CCOP(=S)(OCC)SCCSCC	–	·	·	14µM	–
CC(=O)[C@H]1[C@H](C#N)CC2C3CC=C4C[C@@H](O)CCC4(C)C3CCC21C (stereo partly specified)	–	·	·	–	–[0.00818 µM]
CCCc1[nH][nH]c(=O)c1C(c1ccccc1)C(C#N)C#N (stereo unspecified)	?	–	?	22µM	–
COc1ccc(-n2c(/C=C/c3ccc4c(c3)OCO4)nc3ccccc3c2=O)cc1	–	?	–	?	–
CCOC(=O)C(O)(c1ccc(NC(=S)NC(=O)c2ccc(Cl)cc2Cl)c(C)c1)C(F)(F)F (stereo unspecified)	–	?	–	18µM	?
C=CCOC(C)=O	–	·	·	–	–
O=S(=O)(O)F	–	·	·	–	–
O=C(O)c1ccccc1-c1c2cc(Br)c(=O)cc-2oc2[c]([Hg])c(O)c(Br)cc12	2.2µM	?	·	4.5µM	?
Cc1ccc(OP(=O)(Oc2ccc(C)cc2)N2C=Cc3ccccc3[C@H]2C#N)cc1	–	·	·	–[13.5 µM]	–[11.4 µM]
O=C(Nc1nnc(SCc2ccccc2Cl)s1)C1COc2ccccc2O1 (stereo unspecified)	16µM	?	–	?	–
CN1C(=O)C(=Cc2ccccc2OCCOc2ccc([N+](=O)[O-])cc2)C(=O)N(C)C1=O	·	·	·	3.5µM	·
C=CCn1c(O)c(C(CC)=NC(C)c2ccccc2)c(=O)[nH]c1=O (stereo unspecified)	–	–	-94	?	–
Cc1ccc(-n2nnnc2SCC(=O)Nc2sc(C)c(C)c2C#N)cc1C	–	–	–	16µM	–
Cc1ccc(/C=C2/C(=O)NC(=O)N(CCc3ccc(F)cc3)C2=O)o1	3.5µM	?	?	5.6µM	?
O=C(O)[C@H]1C2c3ccccc3C(c3ccccc32)[C@@H]1C(=O)NCC1CC1	–	·	·	–[13.5 µM]	–[11.4 µM]
Cc1ccc(C(c2nnnn2Cc2ccccc2)N2CC=C(c3ccc(F)cc3)CC2)cc1 (stereo unspecified)	–	–	–	7.9µM	–
Cc1ccc2c(c1)C1CN(C)CCC1N2C(=O)c1ccccc1NS(=O)(=O)c1cccc(C(F)(F)F)c1 (stereo unspecified)	–	?	–	–	–
C#CCOS(=O)OC1CCCCC1Oc1ccc(C(C)(C)C)cc1 (stereo unspecified)	–	–	·	?	–
CC(C)COC(=O)c1ccccc1C(=O)OCC(C)C	–	·	·	?	–
SMILES	HPGD block	Lamin A splicing	PNC assembly inh	ALDH1A1 inh	12-hLO inh
Nc1ccc(Br)cc1	–	·	·	?	–
CC(C)CCCC(C)C1CCC2C3CC(=O)[C@H]4CC(O)CC[C@]4(C)C3CC[C@@]12C (stereo partly specified)	–	?	·	–	–
NC(=O)c1ncn([C@H]2O[C@@H](CO)[C@@H](O)[C@@H]2O)n1	–	?	·	–	–
CCOC(=O)C(O)(c1ccc(NC(=S)NC(=O)c2ccc(Cl)cc2Cl)cc1)C(F)(F)F (stereo unspecified)	–	?	–	8.9µM	–
C#CCO	–	·	·	22µM	–
CN1CCN(C(=O)COc2ccc(S(=O)(=O)N(C)Cc3ccccc3)cc2)CC1	14µM	–	?	?	–
COc1cc2c3cc1Oc1c(O)c(OC)cc4c1[C@@H](Cc1ccc(cc1)Oc1cc(ccc1O)C[C@H]3N(C)CC2)N(C)CC4	–	·	·	–[13.5 µM]	–[11.4 µM]
COc1ccc(OCC#CCN2CCCCCC2)cc1	·	–	·	22µM	·
CC(=NCc1cccnc1)c1c(O)n(Cc2ccccc2)c(=O)[nH]c1=O	28µM	–	–	?	–
CCCCCCCC(=O)Cl	–	·	·	?	–
O=C(O)[C@H]1CCN1	·	·	·	·	–
COc1ccc(N2CC(C(=O)NCc3ccco3)CC2=O)cc1 (stereo unspecified)	·	·	·	25µM	·
CC(CCC(=O)O)C1CCC2C3C(=O)C[C@@H]4CC(=O)CC[C@@]4(C)C3CC(=O)[C@]12C (stereo partly specified)	–	?	·	–	–
C[As+](C)(c1ccc(Br)c([N+](=O)[O-])c1)c1ccc(Br)c([N+](=O)[O-])c1.O=[N+]([O-])O	–	·	·	–[13.5 µM]	–[11.4 µM]
CCOC(=O)Cc1[nH]nc2c1C(c1ccoc1)C(C#N)=C(N)O2 (stereo unspecified)	–	–	?	?	–
CN(C)CS/C(N)=N/[C@H](O)C(Cl)(Cl)Cl	–	·	·	3.2µM	–[11.4 µM]
Cc1ccc(N2C(=O)NC(=O)/C(=C\c3cc(C)n(-c4sc5c(c4C#N)CCCC5)c3C)C2=O)cc1	10µM	–	?	0.79µM	–
O=c1c2ccccc2ncn1-c1ccc([N+](=O)[O-])c(C(F)(F)F)c1	–	–	–	–	–
COc1cccc(-n2c(/C=C/c3ccc(O)c(O)c3)nc3ccccc3c2=O)c1	·	–	·	25µM	·
COc1ccc(C=C2C(=O)N(C)C(=O)N(C)C2=O)cc1CSc1ccccn1	25µM	–	–	3.2µM	–
Cc1ncsc1CCOC(=O)c1ccc([N+](=O)[O-])cc1	–	–	–	–	–
Oc1cc(Cl)ccc1Cl	–	·	·	?	–
O=S(=O)(O)/C(=C\c1ccccc1)c1ccccc1 (tested in a mixture with another compound)	–	·	·	–[13.5 µM]	–[11.4 µM]
CCCn1nc2ccccc2c1P(=O)(N1CCOCC1)N1CCOCC1	–	–	-90	–	–
CC(=O)C(Sc1ncnc2c1nnn2-c1ccc(F)cc1)C(=O)N(C)C (stereo unspecified)	11µM	–	–	2.5µM	–
O=S1OCC2C(CO1)C1(Cl)C(Cl)=C(Cl)C2(Cl)C1(Cl)Cl (stereo unspecified)	–	–	·	–	–
